The source made the active and inactive calls. Unless noted, no rule for the calls is given here.
Key:
[1] = HepG2 liver cancer cell viability effects, profiling panel, resazurin fluorescence, 24 h, PK04 Diversity Set (AID 1172); conditions: higher = more signal; also: test concentration not given here
[2] = basal S. cerevisiae growth modulation, no modifier, primary screen, OD600, strain BY4716, 24 h, basal condition (AID 1173); conditions: OD600, 24 h, higher = more signal, called active from +8 up or from −8 down
[3] = MM1S myeloma cell viability, profiling panel, resazurin fluorescence, basal, 24 h, PK04 Diversity Set (AID 1174); conditions: higher = more signal, called active from +8 up or from −8 down;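 also: MM1S multiple myeloma cell line; test concentration not given here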
[4] = target: Dihydroorotate dehydrogenase (quinone), mitochondrial (Plasmodium falciparum (isolate 3D7)) (UniProt Q08210); assay: PfDHODH enzyme inhibitors, primary screen, biochemical, C-terminal His tag, absorbance 600 nm (AID 1175); conditions: DCIP absorbance 600 nm, higher = more signal, called active from +8 up or from −8 down;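 also: recombinant parasite enzyme with a five histidine tag at its C terminus; test concentration not given here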
Sequence of Dihydroorotate dehydrogenase (quinone), mitochondrial (Plasmodium falciparum (isolate 3D7)) (Q08210 whole entry, looked up): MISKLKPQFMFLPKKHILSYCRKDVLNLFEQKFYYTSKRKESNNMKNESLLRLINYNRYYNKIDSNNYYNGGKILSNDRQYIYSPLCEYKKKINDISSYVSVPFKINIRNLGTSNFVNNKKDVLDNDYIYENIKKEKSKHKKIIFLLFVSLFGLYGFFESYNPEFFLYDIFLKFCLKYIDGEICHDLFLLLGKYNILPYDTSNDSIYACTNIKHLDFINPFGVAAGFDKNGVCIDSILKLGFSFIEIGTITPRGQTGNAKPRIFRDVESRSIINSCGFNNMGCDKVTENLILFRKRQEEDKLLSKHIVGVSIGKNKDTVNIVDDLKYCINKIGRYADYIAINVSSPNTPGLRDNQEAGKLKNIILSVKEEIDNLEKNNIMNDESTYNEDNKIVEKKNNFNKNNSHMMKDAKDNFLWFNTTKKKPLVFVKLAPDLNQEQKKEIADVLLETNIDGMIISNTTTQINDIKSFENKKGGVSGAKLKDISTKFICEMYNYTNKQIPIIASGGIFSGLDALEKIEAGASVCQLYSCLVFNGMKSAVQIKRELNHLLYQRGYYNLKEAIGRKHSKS

[5] = P. aeruginosa biofilm formation inhibitors, primary screen, strain PAO1, LB-PBS medium, absorbance 600 nm (AID 1176); also: test concentration not given here; conditions: P. aeruginosa PAO1 growth/biofilm, A600, 12 h; higher = more signal
[6] = S. cerevisiae RM11-1a growth modifiers, primary screen, strain RM11-1a, OD600, basal, 24 h (AID 1177); conditions: OD600, 24 h, higher = more signal, called active from +8 up or from −8 down;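 also: cultures grown under basal conditions with no added stressor; test concentration not given here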
[7] = E. coli acrAB mutant growth effects, primary screen, E. coli filamentation inducers, strain DRC39, OD650, 24 h (AID 1178); conditions: higher = more signal, called active from +8 up or from −8 down;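 also: growth measured as culture turbidity by optical density at 650 nm; test concentration not given here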
[8] = E. coli acrAB mutant growth effects, primary screen, E. coli filamentation inducers, strain DRC39, OD650, 48 h (AID 1179);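 also: screen aims at cell division blockers that make cells filament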; conditions: E. coli DRC39 delta-acrAB growth, higher = more signal, called active from +8 up or from −8 down
[9] = RPMI8226 myeloma cell viability, profiling panel, resazurin fluorescence, basal, 24 h, PK04 Diversity Set (AID 1180); conditions: higher = more signal;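 also: RPMI8826 multiple myeloma cell line at 5000 cells per well; test concentration not given here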
[10] = target: E3 ubiquitin-protein ligase XIAP (Homo sapiens) (UniProt P98170); assay: XIAP binders, primary screen, biophysical, small-molecule microarray, fluorescence 635 nm (AID 1181); conditions: small-molecule microarray binding, higher = more signal;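 also: score merges 667 nm emission and signal to noise over triplicate slides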
Sequence of E3 ubiquitin-protein ligase XIAP (Homo sapiens) (P98170 whole entry, looked up): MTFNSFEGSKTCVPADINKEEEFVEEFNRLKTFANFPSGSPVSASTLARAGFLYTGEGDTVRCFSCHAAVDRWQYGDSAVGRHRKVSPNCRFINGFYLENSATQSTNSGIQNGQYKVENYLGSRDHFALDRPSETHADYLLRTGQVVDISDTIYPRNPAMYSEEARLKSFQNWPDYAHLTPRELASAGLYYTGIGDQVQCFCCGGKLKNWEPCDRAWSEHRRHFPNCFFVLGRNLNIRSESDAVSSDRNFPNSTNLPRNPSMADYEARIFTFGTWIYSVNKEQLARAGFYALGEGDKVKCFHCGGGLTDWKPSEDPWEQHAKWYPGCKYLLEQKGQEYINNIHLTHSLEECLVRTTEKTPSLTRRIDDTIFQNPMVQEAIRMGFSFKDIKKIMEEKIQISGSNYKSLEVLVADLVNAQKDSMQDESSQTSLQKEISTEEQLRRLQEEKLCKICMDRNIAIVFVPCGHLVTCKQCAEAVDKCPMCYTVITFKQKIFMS

Row | Structure (SMILES) | z-score [1] | z-score [2] | z-score [3] | composite z-score [4] | z-score [5] | z-score [6] | z-score [7] | z-score [8] | z-score [9] | composite z-score [10]
1 | CCN1C(=O)[C@H]2[C@H]3[C@H](O)[C@H](O)CC(=NO[C@@H]4O[C@H](CO)[C@@H](O)[C@H](O)[C@H]4O)[C@@H]3CC[C@H]2C1=O | -0.59 | -0.369 (inactive) | -0.596 (inactive) | -0.794 (inactive) | -0.343 (inactive) | -0.654 (inactive) | 0.226 (inactive) | 0.117 (inactive) | -0.922 | 0.0623
2 | COC(=O)[C@@]1(Cc2ccc(F)cc2)[C@@H]2C(=CC(=O)[C@H]2CC(=O)C(=O)N(C)C)CN1C(=O)c1ccccc1 | -1.46 | 1.69 (inactive) | -2.73 (inactive) | 0.354 (inactive) | 0.784 (inactive) | 1.38 (inactive) | -0.0125 (inactive) | 0.0104 (inactive) | -2.94 | -0.174
3 | CC(C)OC(=O)C=C1C[C@@H](c2ccc(C#N)cc2)O[C@@H](c2ccc(C#N)cc2)O1 | -0.389 | -0.709 (inactive) | -0.793 (inactive) | 0.382 (inactive) | -0.281 (inactive) | 0.146 (inactive) | -0.667 (inactive) | -0.182 (inactive) | -0.312 | -0.0994
4 | CCOC(=O)CCN1C(=O)[C@H]2[C@H]3[C@H](O)[C@H](O)CC(=NNC(=O)OCc4ccc(OC)cc4)[C@@H]3CC[C@H]2C1=O | -0.54 | 0.458 (inactive) | -1.24 (inactive) | 0.489 (inactive) | -0.0242 (inactive) | -0.217 (inactive) | 0.149 (inactive) | 0.237 (inactive) | -1.14 | -0.171
5 | CCOC(=O)[C@H](Cc1ccccc1)NC(=O)CCC1CC(OC(=O)NCCc2ccc(F)cc2)CC2(CCCC(COC(=O)NCC(c3ccccc3)c3ccccc3)O2)O1 (stereo not given in full) | 0.506 | 0.167 (inactive) | -0.874 (inactive) | -0.219 (inactive) | 0.0494 (inactive) | 0.509 (inactive) | 0.565 (inactive) | -0.563 (inactive) | 0.489 | -0.161
6 | COc1ccc(-c2nc3c(c4c2C[C@H](C)OC4)CN(CCC(C)C)CC3)cc1 | -0.182 | -0.827 (inactive) | -0.145 (inactive) | -0.133 (inactive) | 0.262 (inactive) | 0.602 (inactive) | 1.15 (inactive) | 0.479 (inactive) | -0.239 | -0.0559
7 | COc1cccc([C@@H]2Oc3ccc(Br)cc3C(=O)[C@H]2O)c1 | -0.41 | -14.5 (active) | -1.99 (inactive) | -0.071 (inactive) | -0.0782 (inactive) | -0.361 (inactive) | 0.255 (inactive) | 0.139 (inactive) | -1.02 | -0.391
8 | COCC(=C=CC[C@@H](O)c1ccccc1OCCO)CCO | 0.721 | -0.853 (inactive) | 0.599 (inactive) | -1.59 (inactive) | 0.0356 (inactive) | 0.0502 (inactive) | 1.63 (inactive) | 1.16 (inactive) | 1.42 | 0.326
9 | CC(C)=CCCC(C)=CCON=C1C[C@@H](O)[C@@H](O)[C@@H]2[C@@H]3C(=O)N(C[C@@H]4CCCO4)C(=O)[C@@H]3CC[C@@H]12 | 0.502 | -0.242 (inactive) | -0.041 (inactive) | -0.111 (inactive) | -0.261 (inactive) | 0.348 (inactive) | 0.122 (inactive) | 0.511 (inactive) | 0.424 | -0.264
10 | CCc1cc2c(nc1CC)CCN(CCC(C)=NO[C@@H](C)c1cc(-c3c(C)cc(C)cc3C)no1)C2 | -0.0169 | -2.75 (inactive) | -0.433 (inactive) | -0.0406 (inactive) | 0.903 (inactive) | 0.526 (inactive) | 0.416 (inactive) | 0.566 (inactive) | 0.374 | 0.19
11 | O=C(NN=C1C[C@@H](O)[C@@H](O)[C@@H]2[C@@H]3C(=O)N(c4ccc(F)cc4F)C(=O)[C@@H]3CC[C@@H]12)OCc1ccccc1 | 0.801 | 0.207 (inactive) | 0.442 (inactive) | -0.192 (inactive) | -1.09 (inactive) | 1.01 (inactive) | 0.502 (inactive) | 0.873 (inactive) | 0.508 | -0.27
12 | CCc1cccc(NC(=O)O[C@H]2[C@H](OC(=O)Nc3ccc4c(c3)OCO4)[C@@H](OC(=O)Nc3ccc4c(c3)OCO4)[C@@H](OC)O[C@@H]2CO)c1 | 1 | 1.04 (inactive) | -0.517 (inactive) | -0.0004 (inactive) | 0.745 (inactive) | 1.88 (inactive) | 1.57 (inactive) | 0.494 (inactive) | -0.36 | -0.173
13 | COCCCNC(=O)[C@]1(Cc2ccccc2)N=C(c2ccc(OCCCO)cc2)O[C@@H]1c1ccccc1 | 0.754 | -0.706 (inactive) | 0.325 (inactive) | -0.0882 (inactive) | 0.494 (inactive) | -0.499 (inactive) | 0.156 (inactive) | -1.11 (inactive) | 0.778 | -0.0118
14 | CC(C)=CCCC(C)=CCON=C1[C@H]2CCn3c(=O)n(Cc4cc5c(cc4Cl)OCO5)c(=O)n3[C@H]2[C@H](O)[C@@H]2O[C@H]12 | -0.594 | -0.696 (inactive) | -0.738 (inactive) | 0.207 (inactive) | -0.471 (inactive) | -0.537 (inactive) | -0.464 (inactive) | -0.72 (inactive) | -0.357 | -0.224
15 | CO[C@H]([C@@H](C)[C@H](OC)c1ccccc1)[C@H](C)[C@@H](OC)[C@H](C)C(C)=O | 0.0132 | -1.22 (inactive) | 0.367 (inactive) | 0.758 (inactive) | -0.373 (inactive) | 0.135 (inactive) | -0.0566 (inactive) | -0.59 (inactive) | -0.0764 | -0.21
16 | CCOC(=O)NN=C1C[C@@H](O)[C@@H](O)[C@@H]2[C@@H]3C(=O)N(C4CCCCC4)C(=O)[C@@H]3CC[C@H]12 | -0.912 | 0.486 (inactive) | -0.74 (inactive) | 0.406 (inactive) | -0.0941 (inactive) | 0.0422 (inactive) | -0.43 (inactive) | -0.358 (inactive) | -0.927 | -0.0246
17 | Cc1cc2c(nc1C)CCCN2CC(O)CN1CCN(C)CC1 (stereo not given) | -0.406 | -0.428 (inactive) | -0.709 (inactive) | -1.14 (inactive) | 1.02 (inactive) | -0.185 (inactive) | -0.233 (inactive) | -0.125 (inactive) | -0.0252 | 1.64

From PubChem BioAssay
